Activity calls are given as the source filed them. Unless noted, how the calls were made is not given here.

Assay [1] is described as follows: resazurin metabolic signal in HepG2 cells – cell-based, resazurin fluorescence, 24 h, PK04 Diversity Set, profiling panel (AID 1172). Conditions: HepG2 viability, higher = more signal. For orientation: Alamar Blue is a resazurin reagent that responds to reducing activity.
Assay [2] can be described thus: budding yeast growth changes without added modifier – OD600, strain BY4716, 24 h, basal condition, primary screen (AID 1173). The settings on record: S. cerevisiae BY4716 growth, OD600, 24 h; higher = more signal, called active from +8 up or from −8 down.
Assay [3] in a line: viability profiling in MM1S myeloma cells – cell-based, resazurin fluorescence, basal, 24 h, PK04 Diversity Set, profiling panel (AID 1174). The settings on record: higher = more signal, called active from +8 up or from −8 down.
In assay [4] the target is Dihydroorotate dehydrogenase (quinone), mitochondrial (Plasmodium falciparum (isolate 3D7)) (UniProt Q08210). The assay can be described thus: inhibition of P. falciparum DHODH – biochemical, C-terminal His tag, absorbance 600 nm, primary screen (AID 1175).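 Further: recombinant parasite enzyme with a five histidine tag at its C terminus.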 Conditions: PfDHODH enzyme, DCIP absorbance 600 nm; higher = more signal, called active from +8 up or from −8 down.
Assay [5] is described as follows: inhibition of PAO1 biofilm formation – strain PAO1, LB-PBS medium, absorbance 600 nm, primary screen (AID 1176). The settings on record: P. aeruginosa PAO1 growth/biofilm, A600, 12 h; higher = more signal.
Assay [6] can be described thus: growth modulation of vineyard yeast isolate – strain RM11-1a, OD600, basal, 24 h, primary screen (AID 1177).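 Further: cultures grown under basal conditions with no added stressor.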 The settings on record: S. cerevisiae RM11-1a growth, OD600, 24 h; higher = more signal, called active from +8 up or from −8 down.
Assay [7] in a line: growth of efflux-deficient E. coli DRC39 – strain DRC39, OD650, 24 h, E. coli filamentation inducers, primary screen (AID 1178).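 Further: growth measured as culture turbidity by optical density at 650 nm.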 The settings on record: E. coli DRC39 acrAB, higher = more signal, called active from +8 up or from −8 down.
Assay [8] can be described thus: growth of efflux-deficient E. coli DRC39 – strain DRC39, OD650, 48 h, E. coli filamentation inducers, primary screen (AID 1179).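 Further: screen aims at cell division blockers that make cells filament.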 The settings on record: E. coli DRC39 delta-acrAB growth, higher = more signal, called active from +8 up or from −8 down.
The nature of assay [9]: viability profiling in RPMI8226 myeloma cells – cell-based, resazurin fluorescence, basal, 24 h, PK04 Diversity Set, profiling panel (AID 1180).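 Further: RPMI8826 multiple myeloma cell line at 5000 cells per well.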 Conditions: higher = more signal.
The target of assay [10] is E3 ubiquitin-protein ligase XIAP (Homo sapiens) (UniProt P98170). As to the kind of experiment: small molecules binding XIAP protein – biophysical, small-molecule microarray, fluorescence 635 nm, primary screen (AID 1181).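 Further: score merges 667 nm emission and signal to noise over triplicate slides.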 The settings on record: higher = more signal.
Assay [11] concerns XIP peptide (Xip251-270) binding. As to the kind of experiment: XIP fragment 251-270 binding compounds – biochemical, small-molecule microarray, fluorescence 635/667 nm, 0.1 µg/mL protein, primary screen (AID 1182). The settings on record: fluorescent protein binding, 635 nm, higher = more signal, called active from +8 up or from −8 down.
In another assay the test system is XIP peptide (Xip251-270). The assay can be described thus: compounds binding XIP fragment 251-270 – biochemical, small-molecule microarray, fluorescence 635/667 nm, 0.5 µg/mL protein, primary screen (AID 1183). The settings on record: fluorescence 635 nm, higher = more signal.
Assay [12] is described as follows: blood-stage malaria parasite viability loss – strain 3D7, DAPI fluorescence, 100 nL, primary screen (AID 1184).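 Further: parasites grown inside human red blood cells in medium with human serum.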 Conditions: P. falciparum 3D7 growth, 3 d, higher = more signal.
Assay [13] deals with Homeobox protein Hox-A13 (Mus musculus) (UniProt Q62424). As to the kind of experiment: disruptors of Hoxa13 oligonucleotide interaction – biochemical, fluorescence polarization, labeled oligonucleotide, primary screen (AID 1185). Conditions: Hoxa13:DNA binding, 15 min, higher = more signal, called active from +8 up or from −8 down. On the technique in general: Polarisation of emitted light reports the rotation of a fluorescent probe.

A short description of assay [14]: blockers of DNA damage checkpoint Chk1 activation – imaging, HeLa, hydroxyurea, phospho-Chk1 antibody, percent positive cells, primary screen (AID 1186). Conditions: hydroxyurea-induced phospho-Chk1 immunofluorescence imaging, higher = more signal.
Assay [15] can be described thus: blockers of DNA damage checkpoint Chk1 activation – imaging, HeLa, hydroxyurea, phospho-Chk1 nuclear intensity, primary screen (AID 1187). The settings on record: hydroxyurea-induced phospho-Chk1 immunofluorescence imaging, higher = more signal.

Homeobox protein Hox-A13 (Mus musculus), sequence (Q62424 whole entry, looked up): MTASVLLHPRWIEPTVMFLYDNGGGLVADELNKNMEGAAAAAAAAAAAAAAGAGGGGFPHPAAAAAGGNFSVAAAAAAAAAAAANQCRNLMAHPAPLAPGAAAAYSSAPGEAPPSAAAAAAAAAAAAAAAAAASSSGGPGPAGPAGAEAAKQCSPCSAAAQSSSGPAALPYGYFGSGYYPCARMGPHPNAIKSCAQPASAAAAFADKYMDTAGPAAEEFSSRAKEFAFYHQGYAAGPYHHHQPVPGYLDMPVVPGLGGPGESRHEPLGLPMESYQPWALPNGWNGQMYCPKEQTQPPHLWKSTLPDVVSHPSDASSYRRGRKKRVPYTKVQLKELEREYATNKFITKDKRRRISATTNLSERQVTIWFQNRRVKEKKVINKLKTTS
Dihydroorotate dehydrogenase (quinone), mitochondrial (Plasmodium falciparum (isolate 3D7)), sequence (Q08210 whole entry, looked up): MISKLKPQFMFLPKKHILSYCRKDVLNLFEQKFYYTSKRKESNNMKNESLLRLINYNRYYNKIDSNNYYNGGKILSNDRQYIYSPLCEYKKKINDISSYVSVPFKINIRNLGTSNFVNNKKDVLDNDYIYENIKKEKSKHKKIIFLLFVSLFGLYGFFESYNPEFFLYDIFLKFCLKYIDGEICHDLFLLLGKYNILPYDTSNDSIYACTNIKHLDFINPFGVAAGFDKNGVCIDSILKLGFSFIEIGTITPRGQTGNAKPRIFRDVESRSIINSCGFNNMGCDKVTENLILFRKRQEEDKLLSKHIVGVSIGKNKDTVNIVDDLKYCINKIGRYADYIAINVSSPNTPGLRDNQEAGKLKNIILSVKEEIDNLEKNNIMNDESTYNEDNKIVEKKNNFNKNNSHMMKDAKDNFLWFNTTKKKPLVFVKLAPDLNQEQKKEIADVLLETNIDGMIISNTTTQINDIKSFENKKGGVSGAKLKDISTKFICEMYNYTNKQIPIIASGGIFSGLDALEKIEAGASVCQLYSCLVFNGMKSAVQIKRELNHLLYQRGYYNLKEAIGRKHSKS
E3 ubiquitin-protein ligase XIAP (Homo sapiens), sequence (P98170 whole entry, looked up, the tested form may be a part): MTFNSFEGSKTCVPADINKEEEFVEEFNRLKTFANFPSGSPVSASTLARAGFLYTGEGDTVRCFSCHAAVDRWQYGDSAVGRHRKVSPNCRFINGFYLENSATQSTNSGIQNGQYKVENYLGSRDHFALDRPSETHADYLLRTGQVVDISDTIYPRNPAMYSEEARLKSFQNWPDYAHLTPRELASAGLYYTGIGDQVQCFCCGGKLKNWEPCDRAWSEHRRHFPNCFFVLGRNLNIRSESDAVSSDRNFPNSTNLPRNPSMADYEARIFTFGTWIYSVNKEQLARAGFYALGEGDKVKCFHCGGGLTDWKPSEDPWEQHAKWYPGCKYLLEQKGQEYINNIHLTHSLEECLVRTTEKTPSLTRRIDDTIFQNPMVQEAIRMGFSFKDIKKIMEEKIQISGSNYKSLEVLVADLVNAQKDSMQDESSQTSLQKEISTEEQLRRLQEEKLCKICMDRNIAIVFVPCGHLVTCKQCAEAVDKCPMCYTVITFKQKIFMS

`O=c1cccc(-c2ccc(F)cc2)o1`: the z-score in [1] was 0.0278; in assay [2], -0.576 (inactive); in assay [3] it was 0.306 (inactive); in [5], -0.088 (inactive); in [6], 0.18 (inactive); in assay [7], -0.561 (inactive). Further, the z-score is -0.165 (inactive) in assay [8]; -0.739 in assay [9]; 1.07 in assay [12]; -0.287 (inactive) in assay [13]; 0.454 (inactive) in assay [14]; 0.606 (inactive) in assay [15]. In addition, the composite z-score in assay [4] was -0.555 (inactive); in [10], -0.167; in assay [11], -0.133 (inactive); in the assay with XIP peptide (Xip251-270), 0.472.

Consider `C[C@]1(C(=O)NCCN2CCOCC2)c2ccccc2C(=O)N(Cc2cc(F)cc(C(F)(F)F)c2)[C@H]1c1ccc(CO)cc1`, for which the z-score was -0.0395 in [1]; 0.375 (inactive) in assay [2]; -0.464 (inactive) in assay [3]; 0.664 (inactive) in assay [5]; 0.0645 (inactive) in assay [6]; 1 (inactive) in assay [7]. Also, the z-score in assay [8] was 1.67 (inactive); in assay [9] it was 0.0794; in [12], -0.736; in [13] it was -3.91 (inactive); in assay [14] it was -0.69 (inactive); in assay [15], -0.691 (inactive). The composite z-score in [4] is 0.376 (inactive); in assay [10], -0.116; in assay [11], 1.14 (inactive); in the assay with XIP peptide (Xip251-270), 0.826.

Regarding `CC(C)(C)OC(=O)CC[C@]1(C(=O)N2CCCCC2)COC(c2ccc(OCCCO)cc2)=N1`, the z-score is 2.29 in [1]; -1.31 (inactive) in assay [2]; 0.619 (inactive) in [3]; -1.17 (inactive) in assay [5]; -0.398 (inactive) in assay [6]; 0.134 (inactive) in assay [7]. In addition, the z-score is 0.139 (inactive) in [8]; 1.41 in assay [9]; -1.4 in assay [12]; -4.56 (inactive) in assay [13]; -0.334 (inactive) in assay [14]; 0.131 (inactive) in [15]. Moreover, the composite z-score was -0.509 (inactive) in assay [4], 0.162 in assay [10], 0.252 (inactive) in assay [11] and 0.643 in the assay with XIP peptide (Xip251-270).

With `[N-]=[N+]=Nc1ccccc1C[C@]1(C(=O)O)N=C(c2ccc(OCCCO)cc2)O[C@H]1c1ccccc1`, the z-score in assay [1] is -0.0033; in assay [2], -1.77 (inactive); in assay [3], -1.1 (inactive); in [5], 0.258 (inactive); in assay [6], -0.1 (inactive); in assay [7], -0.115 (inactive). Also, the z-score in assay [8] is -0.0225 (inactive); in assay [9], -0.954; in assay [12], 0.283; in [13], -5.34 (inactive); in assay [14] it was 0.496 (inactive); in assay [15], 0.558 (inactive). Moreover, the composite z-score in assay [4] is 0.502 (inactive); in assay [10], -0.0562; in assay [11], 0.471 (inactive); in the assay on XIP peptide (Xip251-270) it was 0.641.

For the compound `C=CCN1C(=O)[C@]2(O[C@H](CCO)[C@@H]([Si](C)(C)c3ccc(OC)cc3)[C@@H]2C)c2cc(NC(=O)c3ccc(OC)cc3)ccc21`, the z-score in assay [1] is -4.24; in assay [2] it was -1.07 (inactive); in [3], -4.56 (inactive); in [5], 1.98 (inactive); in [6] it was 2.23 (inactive); in [7] it was 0.626 (inactive). Besides, the z-score was -0.723 (inactive) in assay [8]; -6.22 in assay [9]; -2.64 in assay [12]; -5.32 (inactive) in [13]; -0.97 (inactive) in assay [14]; -0.881 (inactive) in assay [15]. The composite z-score in assay [4] was -0.224 (inactive); in assay [10], 0.401; in assay [11], -0.129 (inactive); in the assay with XIP peptide (Xip251-270), 0.456.

As to `CN1C(=O)C2C=CC(C(O)c3cc(C(F)(F)F)cc(C(F)(F)F)c3)N(Nc3ccccc3)C2C1=O` (stereo not given), the z-score was -0.0075 in assay [1]; -2.64 (inactive) in assay [2]; -0.18 (inactive) in [3]; 0.214 (inactive) in assay [5]; -0.478 (inactive) in [6]; -0.732 (inactive) in assay [7]. Besides, the z-score in assay [8] was -0.556 (inactive); in assay [9], 0.298; in [12] it was 1.08; in [13], -3.84 (inactive); in assay [14] it was -0.0145 (inactive); in assay [15], 0.0934 (inactive). Also, the composite z-score in assay [4] is -0.274 (inactive); in assay [10] it was 0.0641; in [11], 1.9 (inactive); in the assay with XIP peptide (Xip251-270), 0.128.

In the case of `CCCC=C(CCC)[C@@H](NS(=O)(=O)c1cccc2cccnc12)c1ccc(-c2ccccc2)cc1`, the z-score in assay [1] was 1.15; in assay [2], 0.928 (inactive); in [3], 1.02 (inactive); in assay [5] it was -0.787 (inactive); in [6], 0.52 (inactive); in assay [7], -0.24 (inactive). In addition, the z-score in assay [8] is -0.342 (inactive); in [9] it was 1.27; in assay [12], -0.831; in [13] it was -0.807 (inactive); in assay [14], 0.483 (inactive); in assay [15] it was 0.309 (inactive). Moreover, the composite z-score in [4] was -0.0926 (inactive); in assay [10], 0.072; in assay [11] it was -0.356 (inactive); in the assay with XIP peptide (Xip251-270) it was 0.604.

As to `COc1ccc([Si](C)(C)[C@H]2[C@H](CCO)O[C@@]3(C(=O)N(Cc4ccccc4)c4ccc(N5CCOC5=O)cc43)[C@@H]2C)cc1`, the z-score in [1] is -1.27; in assay [2] it was 1.12 (inactive); in assay [3], -3.35 (inactive); in [5], 2.41 (inactive); in assay [6], 4.25 (inactive); in assay [7], 0.895 (inactive). The z-score in assay [8] is 0.0981 (inactive); in assay [9], -2.64; in assay [12], -1.75; in assay [13], -3.27 (inactive); in assay [14], -0.796 (inactive); in [15] it was -0.721 (inactive). Besides, the composite z-score was 0.0738 (inactive) in assay [4], -0.135 in [10], 0.16 (inactive) in [11] and 0.52 in the assay with XIP peptide (Xip251-270).

Regarding `CCOC(=O)C=Cc1cc(F)ccc1O`, the z-score in assay [1] is -0.338; in assay [2], -12.6 (active); in [3] it was -0.99 (inactive); in assay [5] it was -0.0727 (inactive); in assay [6], -23.2 (active); in assay [7], -1.01 (inactive). Besides, the z-score in assay [8] is -1.31 (inactive); in assay [9], -0.935; in [12], -1.65; in assay [13], -0.42 (inactive); in assay [14] it was 0.631 (inactive); in [15] it was -1.13 (inactive). Moreover, the composite z-score in assay [4] was -1.09 (inactive); in [10], -0.196; in assay [11] it was 0.198 (inactive); in the assay on XIP peptide (Xip251-270) it was 0.487.

Regarding `C=C[C@@H](C)[C@H](O)c1ccc(OCCO)cc1`, the z-score in [1] was 0.0075; in assay [2] it was -0.731 (inactive); in [3] it was 0.088 (inactive); in [5], 0.0852 (inactive); in assay [6] it was 0.164 (inactive); in assay [7], 1.02 (inactive). Further, the z-score in assay [8] was 0.856 (inactive); in assay [9], -0.127; in assay [12] it was 0.99; in assay [13], -0.166 (inactive); in assay [14] it was 0.485 (inactive); in assay [15], 0.739 (inactive). In addition, the composite z-score in assay [4] is -0.445 (inactive); in assay [10], -0.184; in [11] it was 0.313 (inactive); in the assay with XIP peptide (Xip251-270), 0.0813.

These data come from PubChem BioAssay.
